Test results published in PubChem BioAssay (NCI).
Compounds without any hit were thinned out: in the full panel of roughly 79,000, 15% have a hit. Rule as the data show it: active = growth inhibition above about 70%; inactive = the rest.

Assays:
[1] = NCI Yeast Anticancer Drug Screen. Data for the rad50 strain (AID 155);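 also: 0% = growth of vehicle-only cultures of the same strain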; settings: S. cerevisiae rad50 strain growth inhibition; at 50.0 µM; stronger effect = higher value
Procedure, shortened: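 Cells are treated with compound, grown, and their growth is then scored against vehicle-only cultures of the same repair-deficient yeast strain.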

[2] = NCI Yeast Anticancer Drug Screen. Data for the mec2-1 strain (AID 157); settings: S. cerevisiae mec2-1 strain, at 50.0 µM, stronger effect = higher value
Procedure, shortened: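 Yeast mec2-1 mutant treated with compound. Readout: growth inhibition vs vehicle controls.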

[3] = NCI Yeast Anticancer Drug Screen. Data for the sgs1 mgt1 strain (AID 161);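 also: 0% = growth of cultures given vehicle only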; settings: S. cerevisiae sgs1 mgt1 strain, at 50.0 µM, stronger effect = higher value
Procedure, shortened: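 Test agents were incubated with a DNA-repair-mutant yeast strain. Growth was then read and compared against vehicle-treated controls.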

[4] = NCI Yeast Anticancer Drug Screen. Data for the cln2 rad14 strain (AID 165);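 also: 0% = growth equal to vehicle treated cultures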; settings: S. cerevisiae cln2 rad14 strain, at 50.0 µM, stronger effect = higher value
Procedure, shortened: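 cln2 rad14 yeast strain; compound exposure; growth inhibition read vs vehicle controls.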

[5] = NCI Yeast Anticancer Drug Screen. Data for the bub3 strain (AID 167); settings: S. cerevisiae bub3 mutant strain, at 50.0 µM, stronger effect = higher value
Procedure, shortened: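 Part of a panel of yeast mutants defective in DNA damage repair or cell cycle regulation. Each strain is grown with compound, and inhibition is calculated relative to solvent-treated cultures.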

[6] = NCI Yeast Anticancer Drug Screen. Data for the mlh1 rad18 strain (AID 175); settings: S. cerevisiae mlh1 rad18 strain growth inhibition; at 50.0 µM; stronger effect = higher value
Procedure, shortened: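 Yeast w/ defined DNA-repair lesions; compound exposure; growth vs vehicle controls → % inhibition.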

Measured: growth inhibition

COc1ccc(/C=c2\sc3n(c2=O)C(N)=C(C#N)C(c2ccc(OC)cc2)C=3c2nc3ccccc3[nH]2)cc1 (configuration not stated)
inactive: [1] 18.1% | [2] -13.2% | [3] 9.95% | [4] -16.1% | [5] 8.95% | [6] 11.3%

CCn1c(C)[n+](CC)c2ccc(C(C)=O)cc21
inactive: [1] -0.35% | [2] -19.7% | [3] -3.95% | [4] 8.95% | [5] 2.55% | [6] -8.75%

Nc1nnc2nc(CC(=O)c3ccccn3)/c(=C/C(=O)c3ccccn3)n12
inactive: [1] -7.3% | [2] -13.7% | [3] -2.8% | [4] -43.3% | [5] -26.9% | [6] -23.1%

BrC1CC1(c1ccccc1)c1ccccc1 (configuration not stated)
inactive: [1] 0.1% | [2] 0.35% | [3] -3.5% | [4] -6.4% | [5] 3.65% | [6] -0.3%

O=C(Nc1cccc2ccccc12)c1ccccc1F
inactive: [1] -1.35% | [2] 16.8% | [3] 14.9% | [4] -2.15% | [5] 21.1% | [6] 11.8%

CC1(OC(=O)Nc2ccccc2)CCCCC1
inactive: [1] 5.75% | [2] -0.8% | [3] 0.9% | [4] 3.55% | [5] 3.55% | [6] -9.95%

CCO[C@@H]1C2C=CC(C2)[C@H]1[N+](=O)[O-] (some centres not stated)
inactive: [1] -11.8% | [2] 12.2% | [3] -5.65% | [4] 15.4% | [5] 3.05% | [6] -5.4%

CC(=O)Nc1ccc(S(=O)(=O)NNC(=O)NNS(=O)(=O)c2ccc(NC(C)=O)cc2)cc1
inactive: [1] -6.15% | [2] -7.2% | [3] -11.5% | [4] 2.5% | [5] -7% | [6] -10.4%

Cc1ccc(C(=O)N/N=C/c2ccc3ccccc3c2)cc1
inactive: [1] -1% | [2] -13.2% | [3] -5.25% | [4] -13.8% | [5] 33.4% | [6] -5.3%

O/N=C1/C(=C/c2ccc(Br)cc2)CCCC1C(NO)c1ccc(Br)cc1 (configuration not stated)
inactive: [1] 0.9% | [2] -9.8% | [3] -27.4% | [4] 24.2% | [5] 0.45% | [6] -12.9%

CC(=O)OCC1OC(OC(C)=O)C(NS(=O)(=O)Cc2ccccc2)C(OC(C)=O)C1OC(C)=O (configuration not stated)
inactive: [1] 10.5% | [2] 17.4% | [3] 13.7% | [4] -1.35% | [5] -1.2% | [6] 20.4%

CCCCCC(CCCCC)c1ccccn1
inactive: [1] -14.3% | [2] -11.4% | [3] 3.95% | [4] 22.4% | [5] 26.9% | [6] 4.1%

COc1ccc(CNc2nc3ccc(C(F)(F)F)cc3nc2-c2ccccc2)cc1OC
inactive: [1] -33.8% | [2] 3.7% | [3] 17.6% | [4] 6.45% | [5] 1.05% | [6] -11.9%

O=c1oc2ccc(Cl)cc2c(=O)n1-c1cc(Cl)ccc1[N+](=O)[O-]
inactive: [1] -4.65% | [2] -21% | [3] -6.8% | [4] -11.5% | [5] 0.45% | [6] 21.6%

C=CCS(=O)CC(NC(=O)c1ccccc1)C(=O)O (configuration not stated)
inactive: [1] -32% | [2] -3.75% | [3] 20.6% | [4] -15.4% | [5] 4.1% | [6] -13.4%

CCC1(CC)C(=O)OC(=O)C1(CC)CC
inactive: [1] -6.05% | [2] 6.7% | [3] 2.8% | [4] -8.2% | [5] -10.9% | [6] -10.4%

CCOC(=O)CCOc1ccccc1
inactive: [1] 8% | [2] 9.1% | [3] 8.45% | [4] 3.8% | [5] -0.85% | [6] 22.8%

COc1c(OC(C)=O)c(Cl)cc(C=O)c1[N+](=O)[O-]
inactive: [1] 47.1% | [2] 28.7% | [3] 30.1% | [4] 22.1% | [5] 22% | [6] 62.5%

Nc1cc(C(=O)c2ccccc2C(=O)O)ccc1Cl
inactive: [1] -34.3% | [2] -46.7% | [3] -8.3% | [4] 6.65% | [5] -28.8% | [6] -15.9%

COc1ccc(C2=CSC3=NC(C)(C)CC(C)=NN23)cc1
inactive: [1] -16.8% | [2] -8.2% | [3] 7.35% | [4] 29.2% | [5] 9.25% | [6] -1.75%

CCOC(=O)c1cnc2cc3c(cc2c1Nc1ccc2c(c1)OCO2)OCO3
inactive: [1] 12.4% | [2] 13.3% | [3] 6.85% | [4] 3.6% | [5] 0% | [6] 20%

C/C(=N\NC(=O)CC(=O)N(C(=O)c1ccc(Cl)cc1)c1ccc(C)cc1)c1ccccc1O
inactive: [1] -2.05% | [2] -26% | [3] -10.2% | [4] 5.9% | [5] -1.3% | [6] -29.6%

Cc1cc2c(=O)cc(-c3ccc(C(=O)O)cc3)oc2c(C(=O)O)c1C
inactive: [1] 7.1% | [2] 4.3% | [3] 22.8% | [4] 29.8% | [5] 5.7% | [6] 10.5%

O=[N+]([O-])c1ccc(N/N=C2/CC(c3ccccc3)C(c3ccccc3)=C2Cl)c([N+](=O)[O-])c1 (configuration not stated)
inactive: [1] 26.2% | [2] 15.6% | [3] 9.45% | [4] 24.4% | [5] -1.75% | [6] 15.7%

O=c1ccc2cc(Cl)ccc2o1
inactive: [1] 12.6% | [2] -12.9% | [3] -7.8% | [4] -16.4% | [5] 18.1% | [6] -20.1%

CC(=O)OC1COC(n2c(=S)n(-c3ccccc3)c(=O)c3cc(Br)ccc32)C(OC(C)=O)C1OC(C)=O (configuration not stated)
inactive: [1] 1.9% | [2] -5.4% | [3] 8.45% | [4] 15.8% | [5] -3.85% | [6] -11.9%

CNc1ccc(C)cc1S(=O)(=O)c1ccccc1[N+](=O)[O-]
inactive: [1] 65.5% | [2] 42.5% | [3] 58.1% | [4] 29.2% | [5] 47.1% | [6] 16.1%

CCOc1ccccc1NC(=O)C1=C(C)NC(C)=C(C(=O)Nc2ccccc2OCC)C1c1ccc(NC(C)=O)cc1
inactive: [1] -30.1% | [2] -10.8% | [3] -15.4% | [4] -5.9% | [5] -22.2% | [6] 11.7%

CC1(C)SC2C(C(=O)O)N=C(Cc3ccccc3)N2C1C(=O)O (configuration not stated)
inactive: [1] 3.2% | [2] -17.9% | [3] -23.4% | [4] 1.45% | [5] -34% | [6] -7.05%

Cc1ccc(NC(=S)NCC2CCCO2)cc1C (configuration not stated)
inactive: [1] 9% | [2] 7.2% | [3] 10.6% | [4] 8.85% | [5] 19.4% | [6] 14.7%

O=C(c1ccccc1)C1CCCCC1
inactive: [1] 1.05% | [2] -3.65% | [3] -6.25% | [4] 6.45% | [5] 4.4% | [6] -3.7%

O=[N+]([O-])c1ccc(-c2nc3ccc(Cl)cc3[nH]2)cc1
inactive: [1] -16.1% | [2] 30.9% | [3] 25.2% | [4] 21.9% | [5] 9.55% | [6] 44.5%

CC1=NN2C(c3ccc(C)cc3)=CSC2=NC(C)(C)C1
inactive: [1] 20.6% | [2] -1.45% | [3] 2.45% | [4] 19.8% | [5] 5% | [6] -1.1%

O=C(O)C1c2ccccc2C(C(=O)O)c2ccccc21 (configuration not stated)
inactive: [1] -6.4% | [2] -2.25% | [3] -4% | [4] 19.9% | [5] 13% | [6] 31.8%

C[n+]1ccc(/C(C#N)=N/O)cc1
inactive: [1] -16.4% | [2] -39.9% | [3] -20.6% | [4] 20.6% | [5] -25.8% | [6] -28.9%

O=C1C=C(n2ccccc2=O)CCC1
inactive: [1] 8.05% | [2] 2.15% | [3] 11.4% | [4] -29.1% | [5] -1.8% | [6] 0.05%

O=C(O)C[C@H]1CCCCC12CCOC2=O (some centres not stated)
inactive: [1] 10.8% | [2] 6.7% | [3] -0.7% | [4] -18.6% | [5] 22% | [6] 9.85%
